Reference: PubChem BioAssay AID1159580 (chemical genetic matrix, 2015)
In all, about 5,500 compounds went through this assay and about 2,000 (36%) were called active. Not shown: some 18% with an inconclusive outcome. No stated cut-off is given here; in the data, active means normalized growth mostly below about 0.91 (no sharp cut-off); inconclusive means no clear call, values can overlap the other calls; inactive means mostly above about 0.92. The list shows a part of the results.

Assay: chemical genetic growth profiling, strain panel (AID 1159580);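 further: tested at 20 µM; growth read once vehicle control cultures reached saturation at 30 °C; 1 = growth at the plate median or of vehicle wells; lower values mean less growth of the strain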
Settings: S. cerevisiae deletion strains, growth OD

Measured: normalized growth

CC(C1OC(C)(C)C(O)C1O)[C@@H]1CC[C@]2(C)C3=CCC4C(C)(C)C(=O)CC[C@]4(C)C3CC[C@@]12C (stereo partly drawn)
inactive: locus YAL013W, strain DEP1, hits give low values 0.979 | locus YAL021C, strain ccr4, hits give low values 1.02 | locus YAL026C, strain drs2, hits give low values 0.987 | locus YAL030W, strain snc1, hits give low values 1 | locus YBL061C, strain skt5, hits give low values 0.978 | locus YBR009C, strain hhf1, hits give low values 0.946 | locus YBR021W, strain FUR4, hits give low values 1.06 | locus YBR023C, strain chs3, hits give low values 0.985 | locus YBR171W, strain sec66, hits give low values 0.985 | locus YBR229C, strain ROT2, hits give low values 1.02 | locus YBR231C, strain swc5, hits give low values 0.971 | locus YBR279W, strain paf1, hits give low values 0.995 | locus YCL011C, strain gbp2, hits give low values 0.981 | locus YCL016C, strain dcc1, hits give low values 0.989 | locus YCL029C, strain bik1, hits give low values 1.01 | locus YCL061C, strain MRC1, hits give low values 0.995 | locus YCL069W, strain vba3, hits give low values 0.994 | locus YCR088W, strain abp1, hits give low values 1 | locus YDL005C, strain med2, hits give low values 0.968 | locus YDL035C, strain GPR1, hits give low values 0.931 | locus YDL040C, strain nat1, hits give low values 0.976 | locus YDL074C, strain BRE1, hits give low values 0.845 | locus YDL101C, strain DUN1, hits give low values 0.989 | locus YDL134C, strain PPH21, hits give low values 0.951 | locus YDL192W, strain arf1, hits give low values 0.983 | locus YDR001C, strain nth1, hits give low values 0.999 | locus YDR069C, strain doa4, hits give low values 0.985 | locus YDR101C, strain arx1, hits give low values 0.973 | locus YDR137W, strain rgp1, hits give low values 1.02 | locus YDR159W, strain sac3, hits give low values 0.898 | locus YDR162C, strain NBP2, hits give low values 0.958 | locus YDR195W, strain ref2 1.05 | locus YDR297W, strain sur2, hits give low values 0.981 | locus YDR318W, strain mcm21, hits give low values 1 | locus YDR334W, strain swr1, hits give low values 0.987 | locus YDR335W, strain msn5, hits give low values 0.999 | locus YDR388W, hits give low values 1.03 | locus YDR392W, strain spt3, hits give low values 0.838 | locus YDR502C, strain sam2, hits give low values 0.989 | locus YEL003W, strain gim4, hits give low values 0.937 | locus YEL037C, strain rad23, hits give low values 0.983 | locus YEL061C, strain CIN8 (second series), hits give low values 0.99 | locus YER015W, strain faa2, hits give low values 0.992 | locus YER016W, strain bim1, hits give low values 0.99 | locus YER110C, hits give low values 1.03 | locus YER111C, strain swi4, hits give low values 0.999 | locus YER155C, strain BEM2 (second series), hits give low values 0.924 | locus YER155C, strain BEM2, hits give low values 1.07 | locus YER167W, strain BCK2, hits give low values 1.01 | locus YFR010W, strain ubp6, hits give low values 0.973 | locus YGL078C, strain dbp3, hits give low values 1.03 | locus YGL086W, strain mad1, hits give low values 1.03 | locus YGL167C, strain pmr1, hits give low values 0.977 | locus YGL173C, strain kem1, hits give low values 0.976 | locus YGL227W, strain vid30, hits give low values 0.99 | locus YGL240W, strain doc1, hits give low values 0.896 | locus YGL248W, strain PDE1, hits give low values 0.97 | locus YGL253W, strain hxk2, hits give low values 0.922 | locus YGR078C, strain PAC10, hits give low values 0.91 | locus YGR135W, strain pre9, hits give low values 1.01 | locus YGR252W, strain gcn5, hits give low values 0.77 | locus YHR013C, strain ard1, hits give low values 0.966 | locus YHR027C, strain rpn1, hits give low values 1.02 | locus YHR079C, strain IRE1 (second series), hits give low values 1.03 | locus YHR094C, strain hxt1, hits give low values 1.03 | locus YHR129C, strain ARP1, hits give low values 1 | locus YHR142W, strain chs7, hits give low values 0.919 | locus YHR200W, strain rpn10, hits give low values 1.01 | locus YIL066C, strain RNR3, hits give low values 0.887 | locus YIL073C, strain SPO22, hits give low values 0.99 | locus YIL125W, strain kgd1, hits give low values 1.03 | locus YIR030C, strain dcg1, hits give low values 1.04 | locus YJL092W, strain hpr5, hits give low values 1 | locus YJL095W, strain BCK1 (second series), hits give low values 1 | locus YJL095W, strain BCK1, hits give low values 0.904 | locus YJL115W, strain asf1, hits give low values 0.985 | locus YJL129C, strain trk1, hits give low values 0.949 | locus YJL134W, strain LCB3, hits give low values 1.04 | locus YJL154C, strain vps35, hits give low values 1.01 | locus YJL164C, strain tpk1, hits give low values 0.983 | locus YJL166W, strain qcr8, hits give low values 0.917 | locus YJL168C, strain set2, hits give low values 1.03 | locus YJL187C, strain SWE1 (second series), hits give low values 0.958 | locus YJL187C, strain SWE1, hits give low values 0.999 | locus YKL068W, hits give low values 1.02 | locus YKL085W, strain MDH1 (second series), hits give low values 1.05 | locus YKL085W, strain MDH1, hits give low values 1.05 | locus YKL160W, strain elf1, hits give low values 0.972 | locus YKL190W, strain CNB1, hits give low values 1.03 | locus YKR001C, strain vps1, hits give low values 1.01 | locus YKR026C, strain gcn3, hits give low values 0.996 | locus YKR091W, strain srl3, hits give low values 0.995 | locus YLL001W, strain dnm1, hits give low values 1 | locus YLL026W, hits give low values 0.997 | locus YLL041C, strain sdh2, hits give low values 0.992 | locus YLR027C, strain aat2, hits give low values 0.973 | locus YLR039C, strain RIC1, hits give low values 1.06 | locus YLR058C, strain SHM2, hits give low values 0.987 | locus YLR102C, strain apc9, hits give low values 1.03 | locus YLR221C, strain rsa3, hits give low values 0.936 | locus YLR258W, strain gsy2, hits give low values 0.983 | locus YLR262C, strain YPT6 (second series), hits give low values 0.979 | locus YLR262C, strain YPT6, hits give low values 1.06 | locus YLR268W, strain sec22, hits give low values 0.94 | locus YLR342W, strain FKS1, hits give low values 0.923 | locus YLR357W, strain rsc2, hits give low values 0.947 | locus YLR370C, strain arc18, hits give low values 0.988 | locus YLR371W, strain rom2, hits give low values 1.03 | locus YLR384C, strain iki3, hits give low values 0.991 | locus YML016C, strain PPZ1, hits give low values 1.03 | locus YML032C, strain rad52, hits give low values 0.956 | locus YML120C, strain ndi1, hits give low values 0.995 | locus YML124C, strain tub3, hits give low values 1.04 | locus YMR058W, strain fet3, hits give low values 0.978 | locus YMR078C, strain ctf18, hits give low values 1.02 | locus YMR125W, strain sto1, hits give low values 1.01 | locus YMR129W, hits give low values 0.996 | locus YMR205C, strain PFK2, hits give low values 0.95 | locus YMR223W, strain ubp8, hits give low values 0.987 | locus YMR231W, strain pep5, hits give low values 0.949 | locus YMR307W, strain GAS1, hits give low values 0.775 | locus YNL067W, strain RPL9B, hits give low values 0.999 | locus YNL153C, strain GIM3, hits give low values 0.97 | locus YNL209W, strain ssb2, hits give low values 0.995 | locus YNL248C, strain rpa49, hits give low values 0.973 | locus YNL250W, strain rad50, hits give low values 1.04 | locus YNL271C, strain bni1, hits give low values 1.02 | locus YNL298W, strain CLA4, hits give low values 0.973 | locus YNL307C, strain MCK1, hits give low values 0.942 | locus YNL322C, strain KRE1 (second series), hits give low values 0.975 | locus YNL322C, strain KRE1, hits give low values 1.04 | locus YNR049C, strain mso1, hits give low values 0.982 | locus YNR052C, strain pop2, hits give low values 1.01 | locus YOL006C, strain TOP1, hits give low values 0.88 | locus YOL012C, strain htz1 0.776 | locus YOL147C, strain pex11, hits give low values 0.999 | locus YOR001W, strain rrp6, hits give low values 0.97 | locus YOR061W, strain CKA2, hits give low values 1.01 | locus YOR069W, strain VPS5, hits give low values 1.03 | locus YOR070C, strain gyp1, hits give low values 0.997 | locus YOR080W, strain dia2, hits give low values 0.979 | locus YOR083W, strain WHI5, hits give low values 0.972 | locus YOR106W, strain vam3, hits give low values 0.961 | locus YOR136W, strain idh2, hits give low values 1.01 | locus YOR144C, strain elg1, hits give low values 1.01 | locus YOR265W, strain rbl2, hits give low values 0.991 | locus YOR270C, strain vph1, hits give low values 0.821 | locus YOR290C, strain snf2, hits give low values 0.942 | locus YOR316C, strain cot1, hits give low values 1.03 | locus YPL051W, strain arl3, hits give low values 0.94 | locus YPL078C, strain atp4, hits give low values 1 | locus YPL106C, strain sse1, hits give low values 1.08 | locus YPL240C, strain hsp82, hits give low values 0.991 | locus YPR119W, strain clb2, hits give low values 1.04 | locus YPR141C, strain kar3, hits give low values 1.04 | locus YPR163C, strain tif3, hits give low values 0.965 | locus YPR167C, strain met16, hits give low values 1.03 | strain wtn01, hits give low values 0.956
active: locus YLR320W, strain mms22, hits give low values 0.877 | locus YLR418C, strain cdc73, hits give low values 0.79 | locus YNL071W, strain lat1, hits give low values 0.906 | locus YNL233W, strain BNI4, hits give low values 0.867 | locus YOR184W, strain ser1, hits give low values 0.868
